SMILES strings stand for the structures. Results filed as inconclusive are left out. Active and inactive are the calls of the source. The call rests on the fitted dose curve; in most records, active means well fitted curve in the direction sought with a large enough effect; inconclusive means small, poorly fitted or top-dose-only effect, or another doubt; inactive means no such curve, though single readings can be large or run the other way.

Chain of Polyunsaturated fatty acid lipoxygenase ALOX15 (Homo sapiens) (P16050 whole entry, looked up): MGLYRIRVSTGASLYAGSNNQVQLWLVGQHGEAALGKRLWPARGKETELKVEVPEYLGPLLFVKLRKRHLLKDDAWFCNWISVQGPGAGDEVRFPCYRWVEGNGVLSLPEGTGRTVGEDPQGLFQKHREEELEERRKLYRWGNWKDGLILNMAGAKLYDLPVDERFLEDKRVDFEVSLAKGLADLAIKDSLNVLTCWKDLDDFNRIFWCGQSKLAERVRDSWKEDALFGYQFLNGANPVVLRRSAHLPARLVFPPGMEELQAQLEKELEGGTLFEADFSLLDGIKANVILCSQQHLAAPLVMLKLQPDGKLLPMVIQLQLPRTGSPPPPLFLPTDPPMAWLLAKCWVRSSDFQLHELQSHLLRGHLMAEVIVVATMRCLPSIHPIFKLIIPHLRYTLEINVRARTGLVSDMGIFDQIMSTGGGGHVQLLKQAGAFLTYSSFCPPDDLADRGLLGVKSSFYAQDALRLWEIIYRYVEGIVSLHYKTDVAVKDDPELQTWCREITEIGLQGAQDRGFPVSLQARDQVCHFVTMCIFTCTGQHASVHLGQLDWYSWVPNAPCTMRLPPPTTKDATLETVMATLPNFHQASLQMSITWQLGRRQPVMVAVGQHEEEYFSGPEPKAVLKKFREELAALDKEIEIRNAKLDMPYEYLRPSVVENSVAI

This assay addresses Polyunsaturated fatty acid lipoxygenase ALOX15 (Homo sapiens) (UniProt P16050). Description: Counterscreen qHTS for inhibitors of human arachidonate 12S-lipoxygenase (ALOX12): ALOX15 Assay. The conditions noted are these: purified ALOX15 enzyme activity; series mostly up to 110 µM. The method in brief:
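Purified human ALOX15 (15hLO-1) at 40 nM in 25 mM HEPES, 0.01% Triton X-100, pH 7.5, preincubated with compound 15 min at RT. Then 50 uM arachidonic acid for 30 min; hydroperoxide detected by Fe-xylenol orange as the 573/405 nm absorbance ratio.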
Regarding `Cc1cc(C(=O)NCc2ccncc2)c2c(C3CCNCC3)noc2n1`, the compound was classed as inactive. For `O=C1NCc2ccccc2CC12CCCN2CC1=CCCCC1` (configuration not stated) the value was “inactive”; for `CC(C)C(=O)N1CCCC2(Cc3ccccc3CN2[S+](=O)([O-])c2ccccc2)C1` (configuration not stated), “inactive”. For `CC(=O)N1CCCC2(CC(c3ccccn3)=NO2)C1` (configuration not stated) the value was “inactive”; for `CN1CC(=O)N(C2CCNCC2)Cc2c1ncnc2N1CCC(N2CCOCC2)CC1`, “inactive”; for `O=C1NCc2ccccc2CC12CCCN2Cc1ccc(Cl)s1` (configuration not stated), “inactive”. For `CCOCCNc1ncnc2c1CN(C1CCCNCC1)C(=O)CN2C` (configuration not stated) the value was “inactive”; for `Cn1nc(C2CCCN2)c2c(C(=O)NCc3cccs3)cc(C3CC3)nc21` (configuration not stated), “inactive”; for `CN1CC(=O)N(C2CNC2)Cc2c(NC3CC3)ncnc21`, “inactive”. As to `CN1CC(=O)N(C2CCCNC2)Cc2c(NCCO)ncnc21` (configuration not stated), the compound was called inactive. On to `CN1CC(=O)N(C2CCCNCC2)Cc2c(NCC3CC3)ncnc21` (configuration not stated), for which the result was inactive. For `COc1cccc(-c2ccc(CN)cc2)c1` the value was “inactive”; for `Fc1ccc(CN2CC(Oc3ccc4c(c3)OCO4)C2)cc1`, “inactive”. Take `NCc1cccc(-c2cncnc2)c1`: the result was inactive. As to `O=C1NC2(Cc3ccccc31)CN(C(=O)c1ccc3c(c1)OCO3)C2`, the compound was classed as inactive. For `c1ccc2c(c1)COC1(CCNC1)CN2CC1CCCC1` (configuration not stated) the value was “inactive”; for `CCOCCCNc1ncnc2c1CN(C1CCCNCC1)C(=O)CN2C` (configuration not stated), “inactive”; for `O=C(C1CCCC1)N1Cc2ccccc2CC2(CCN(Cc3cccnc3)C2)C1` (configuration not stated), “inactive”. For `CNCc1ccccc1C(F)(F)F` the value was “inactive”; for `CC(=O)N1CCCN(c2ncnc3c2CN(C2CCNCC2)C(=O)CN3C)CC1`, “inactive”; for `CCOCCCNc1ncnc2c1CN(C1CCCNC1)C(=O)CN2C` (configuration not stated), “inactive”.

For the compound `CN1CC(=O)N(C2CCNCC2)Cc2c1ncnc2N(C)Cc1ccc(F)cc1`, the compound was called inactive. On to `O=C(NC1CC1)c1cc(C2CC2)nc2onc(C3CCNC3)c12` (configuration not stated), for which the compound was classed as inactive. For `O=C1NCc2ccccc2CC12CCN(Cc1ccccc1Br)C2` (configuration not stated) the value was “inactive”. `CCc1ccc(CN2CCCC3(Cc4ccccc4CNC3=O)C2)s1` (configuration not stated): the compound was classed as inactive. With `COc1ccc(-n2nc3n(c2=O)CCN(C(=O)c2ccccn2)C3)cc1`, the result was inactive. As for `O=C(NC1CCCC1)c1cc(C2CC2)nc2onc(C3CCCN3)c12` (configuration not stated), the result was inactive. For `Cc1ccccc1N(C)C1CN(C(=O)OC(C)(C)C)C1` the value was “inactive”. For `CCc1nc2c(c(-c3ccc(OC)cc3)n1)CCN(Cc1ccc(OC)cc1)CC2` the value was “inactive”; for `CCc1nc2c(c(-c3ccc(OC)cc3)n1)CN([S+](=O)([O-])c1cccc(OC)c1)CC2`, “inactive”. Take `O=C(c1ccccc1F)N1CC(Oc2ccc3c(c2)OCO3)C1`: the outcome was inactive. For `CC(C)C(=O)N1Cc2ccccc2CC2(CCCCN2CC2CCNC2)C1` (configuration not stated) the value was “inactive”; for `CN1CCC(C(=O)N2Cc3ccccc3CC3(CCCN(CC4CCNC4)C3)C2)CC1` (configuration not stated), “inactive”.

Take `CN(c1ccc(Cl)c(Cl)c1)C1CNC1`: the compound was classed as inactive. As to `CCNc1ncnc2c1CN(C1CCCNC1)C(=O)CN2C` (configuration not stated), the compound was called inactive. For `COCCNc1ncnc2c1CN(C1CCNCC1)C(=O)CN2C` the value was “inactive”; for `COc1ccc(-c2cc(C(=O)NCC(C)C)c3c(C)nn(-c4ccccc4)c3n2)cc1`, “inactive”.
